The values below come from PubChem BioAssay.

Activity calls are given as the source filed them.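 The calls were made as follows, unless noted: active = visually confirmed hit in the image check and inhibition above 20%; inconclusive = visually confirmed hit but inhibition not above 20%; inactive = no visual hit in the image check.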

Sequence of Dual specificity protein phosphatase 6 (Homo sapiens) (Q16828 whole entry, looked up): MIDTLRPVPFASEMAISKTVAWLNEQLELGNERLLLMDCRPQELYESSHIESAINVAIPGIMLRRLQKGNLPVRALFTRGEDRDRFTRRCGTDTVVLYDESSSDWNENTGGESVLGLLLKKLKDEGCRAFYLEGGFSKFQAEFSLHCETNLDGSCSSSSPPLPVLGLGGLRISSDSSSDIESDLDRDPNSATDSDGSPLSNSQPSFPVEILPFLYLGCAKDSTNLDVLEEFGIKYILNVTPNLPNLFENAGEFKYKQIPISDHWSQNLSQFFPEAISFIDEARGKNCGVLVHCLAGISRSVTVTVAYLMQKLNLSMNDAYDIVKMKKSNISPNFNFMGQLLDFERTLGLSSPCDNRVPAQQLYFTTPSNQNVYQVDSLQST

Tested on in one experiment: not listed separately
In words: endothelial E-selectin expression blockers – imaging, HUVEC, immunofluorescence, MLSMR starter and 10KST1 sets, primary screen (AID 487).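 As to inhibition: signal is fraction of cell area covered by stained E-selectin grains.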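 As to nuclei count: 100% = median nuclei count of all wells on the same plate.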 The conditions noted are these: HUVEC TNFalpha-induced E-selectin immunofluorescence imaging, at 2 µM; inhibition: stronger effect = higher value; nuclei count: measured here: cell number, toxicity.
As to `O=C(Cc1ccc(S(=O)(=O)N2CCCC2)s1)Nc1nc2c(s1)CCCC2`, the inhibition is 18.1% (inactive) and the nuclei count turned out to be 71.4%.

As to `Cn1nnnc1SCC(=O)NCc1ccco1`, the nuclei count is 172% and the inhibition is -60.2% (inactive).

Compound `COc1cc(Cn2c(C(=O)O)cc3sccc32)cc(OC)c1OC` returned a nuclei count of 140%.

For `COc1ccc2c(c1)CCc1c(C(=O)N3CCCc4ccccc43)noc1-2`, the inhibition was -32.7% (inactive) and the nuclei count worked out at 108%.

Regarding `COc1ccc(OC)c(NC(=O)C2CCN(c3cc(-c4ccccc4)nc4ncnn34)CC2)c1`, the nuclei count was determined as 150%.

In the case of `C/C(CC(O)(/C=N/O)c1ccccc1)=N\O` (stereo not given), the inhibition was -60.1% (inactive) and the nuclei count amounted to 120%.

As to `CCCCc1oc2ccccc2c1C(=O)c1cc(I)c(OCCN(CC)CC)c(I)c1`, the nuclei count was found to be 136% and the inhibition was -235% (inactive).

In the case of `Cn1cc(C(=O)NC2CCCCCCC2)c(=O)c2cc(S(=O)(=O)N3CCCC3)ccc21`, the nuclei count amounted to 106% and the inhibition is -3.4% (inactive).

As for `Cc1ccc(C2C(C#N)=C(N)Oc3cc4c(cc32)OCO4)cc1` (stereo not given), the inhibition was 22.1% (inactive) and the nuclei count came out at 104%.

`O=C(O)CC(C(=O)OCCOc1ccccc1)N1CCOCC1` (stereo not given): the inhibition is -77.1% (inactive) and the nuclei count turned out to be 109%.

`CN(C)S(=O)(=O)c1ccc(C(=O)N2CCC(c3nc4ccccc4o3)CC2)cc1`: the nuclei count is 95% and the inhibition was 40.1% (inactive).

Take `O=C(CN1CCC(n2nnc3cc(F)ccc32)CC1)Nc1ccc2c(c1)CCC2`: the inhibition was -84.4% (inactive) and the nuclei count stood at 108%.

Turning to `CCOC(=O)CSc1nnc(CNC(=O)c2cccs2)n1-c1cc(OC)ccc1OC`, the nuclei count worked out at 95.1% and the inhibition is -7.4% (inactive).

Regarding `Cc1cnc(C(=O)NCCc2ccc(S(=O)(=O)NC(=O)NC3CCCCC3)cc2)cn1`, the nuclei count turned out to be 134% and the inhibition is -102% (inactive).

For `O=C(CCn1c(=O)sc2ccccc21)NC1=NCCS1`, the nuclei count is 121% and the inhibition was -118% (inactive).

Consider `Cc1ccc(C(C)C)c(OCCCN2CC(C)OC(C)C2)c1` (stereo not given), for which the inhibition is -2.6% (inactive) and the nuclei count was found to be 100%.

As for `COc1cccc(-c2cc(C(=O)Nc3cc(OC)c(OC)c(OC)c3)no2)c1`, the inhibition is -12.3% (inactive) and the nuclei count came to 97.2%.

For the compound `O=C1NC(c2ccccc2)(C(F)(F)F)SC2=NCCCN12` (stereo not given), the nuclei count stood at 154%.

On to `O=C(CP(=O)(CO)CO)c1ccc(Cl)cc1`, for which the nuclei count worked out at 126% and the inhibition is 2.9% (inactive).

For the compound `CC(C)[N+]1(C)[C@@H]2CC[C@H]1CC(OC(=O)C(CO)c1ccccc1)C2` (stereo not given in full), the nuclei count turned out to be 94.7% and the inhibition was -89.2% (inactive).

In the case of `CCC(=O)N1CCc2cc(Br)cc(S(=O)(=O)CCC(=O)NCC3CCCO3)c21` (stereo not given), the nuclei count worked out at 107% and the inhibition was -113% (inactive).

For `COc1cc(OC)cc(-c2nc3nc(C)c(CCC(=O)O)c(C)n3n2)c1`, the nuclei count is 97.4% and the inhibition is 46.5% (inactive).

As to `CCOC(=O)C(CC)(CCC(=O)O)c1csc(N)n1` (stereo not given), the inhibition was 14.4% (inactive) and the nuclei count was found to be 98.1%.

Consider `O=C1CC(=O)N(Cc2cccs2)C(=O)N1`, for which the nuclei count was 116%.

In turn, `COc1cccc(-c2cc3nc4c(c(N5CCC6(CC5)OCCO6)n3n2)CCCC4)c1` registered a nuclei count of 149%.

`Nc1nc(C(=O)N2CCOCC2)nn1S(=O)(=O)c1ccc(Cl)cc1` yielded a nuclei count of 145%.

Turning to `O=C(Nc1ccc2c(c1)OCO2)C1CCCN1C(=O)Nc1ccccc1F` (stereo not given), the nuclei count was 135%.

For `CCOc1cccc(OCCOCCN2CCCC2)c1`, the inhibition was -29.7% (inactive) and the nuclei count came to 103%.

The compound `COc1cccc(C(=O)Nc2cnc(NC(=O)c3ccco3)cc2C)c1` gave a nuclei count of 119%.

Take `CC(C)(C)c1cc(C(=O)O)nn1-c1ccccc1`: the nuclei count came out at 130%.

Compound `COc1ccccc1OCCn1c(=O)sc2ccccc21` registered a nuclei count of 152%.

`COC(=O)c1c(C(=O)OC)n(CCCN)c2ccc(C)cc12` showed a nuclei count of 152%.

For `N=c1c(C(=O)NCc2ccc(F)cc2)cc2c(=O)n3ccccc3nc2n1CCCN1CCOCC1`, the inhibition is -45.8% (inactive) and the nuclei count worked out at 122%.

Compound `Cc1cc(NC(=O)COc2ncnc3sc(C)c(C)c23)no1` showed a nuclei count of 153%.

`CCOC(=O)c1ccc(COC(=O)CCc2nc3ccccc3[nH]c2=O)o1` gave a nuclei count of 147%.

`COc1ccc(N2CCN(c3oc(COc4ccccc4)nc3C#N)CC2)cc1` showed a nuclei count of 155%.

Tested on in the next experiment: not listed separately
Kind of experiment: Primary imaging screen for DUSP6 inhibitors that restore phospho-Erk in transfected HeLa cells, chemical complementation (AID 609;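 active = compounds giving at least 50% inhibition in the cell-based MKP-3 phosphatase rescue imaging test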;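 as to inhibition: phospho-Erk level distribution per well compared with pooled transfected vehicle control wells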). The conditions noted are these: HeLa MKP-3 transfected, phospho-Erk imaging KS statistic; measured here: cell density z-score; at 10 µM; cells stimulated with TPA for 15 min.
`CCCCc1oc2ccccc2c1C(=O)c1cc(I)c(OCCN(CC)CC)c(I)c1` gave a z-score of 0.542.

The compound `Cc1cnc(C(=O)NCCc2ccc(S(=O)(=O)NC(=O)NC3CCCCC3)cc2)cn1` returned a z-score of -0.283.

In turn, `CC(C)[N+]1(C)[C@@H]2CC[C@H]1CC(OC(=O)C(CO)c1ccccc1)C2` (stereo not given in full) yielded a z-score of 1.04.

Still in this experiment, the particulars now being: HeLa MKP-3 transfected, phospho-Erk imaging KS statistic; measured here: nuclear c-Myc green intensity z-score; at 10 µM; cells stimulated with TPA for 15 min.
`CCCCc1oc2ccccc2c1C(=O)c1cc(I)c(OCCN(CC)CC)c(I)c1`: the z-score was -0.674.

Turning to `Cc1cnc(C(=O)NCCc2ccc(S(=O)(=O)NC(=O)NC3CCCCC3)cc2)cn1`, the z-score is 0.557.

The compound `CC(C)[N+]1(C)[C@@H]2CC[C@H]1CC(OC(=O)C(CO)c1ccccc1)C2` (stereo not given in full) yielded a z-score of -0.0729.

Still in this experiment, the particulars now being: HeLa MKP-3 transfected, phospho-Erk imaging KS statistic; measured here: nuclear pErk red intensity z-score; at 10 µM; stronger effect = higher value; cells stimulated with TPA for 15 min.
Turning to `CCCCc1oc2ccccc2c1C(=O)c1cc(I)c(OCCN(CC)CC)c(I)c1`, the z-score was found to be 0.954.

For the compound `Cc1cnc(C(=O)NCCc2ccc(S(=O)(=O)NC(=O)NC3CCCCC3)cc2)cn1`, the z-score was -0.42.

Regarding `CC(C)[N+]1(C)[C@@H]2CC[C@H]1CC(OC(=O)C(CO)c1ccccc1)C2` (stereo not given in full), the z-score was -1.49.

The next experiment addresses Dual specificity protein phosphatase 6 (Homo sapiens) (UniProt Q16828). The description is as above. Particulars: HeLa MKP-3 transfected, phospho-Erk imaging KS statistic; at 10 µM; stronger effect = higher value; cells stimulated with TPA for 15 min.
For the compound `CCCCc1oc2ccccc2c1C(=O)c1cc(I)c(OCCN(CC)CC)c(I)c1`, the inhibition was 5.42% (inactive).

On to `Cc1cnc(C(=O)NCCc2ccc(S(=O)(=O)NC(=O)NC3CCCCC3)cc2)cn1`, for which the inhibition is 12.4% (inactive).

For the compound `CC(C)[N+]1(C)[C@@H]2CC[C@H]1CC(OC(=O)C(CO)c1ccccc1)C2` (stereo not given in full), the inhibition was 25.7% (inactive).

By inhibition is commonly meant the drop in the measured response relative to a control, in per cent.
